Assay [1] in a line: qHTS assay to test for compound auto fluorescence at 535 nm (green) in HEK293 cells (AID 720680).
Assay [2] is described as follows: qHTS assay to test for compound auto fluorescence at 460 nm (blue) in HEK293 cell free culture (AID 720681). In a few lines: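 Blue fluorescence (Ex 405/Em 460 nm, triamterene-equivalent) was read immediately after pin transfer of compound or DMSO into medium (DMEM, 10% FBS) without cells.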
Assay [3] can be described thus: qHTS assay to test for compound auto fluorescence at 535 nm (green) in HEK293 cell free culture (AID 720682). Summed up:
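Read-out: 485/535 nm fluorescence intensity, calibrated against fluorescein. Medium only (DMEM + 10% FBS, no cells); test compound or DMSO vehicle added by pintool before plate reading.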
On the technique in general: In qHTS, concentration-response curves come from the screen itself.

A short description of assay [4]: qHTS assay to test for compound auto fluorescence at 590 nm (red) in HEK293 cell free culture (AID 720683). Summed up:
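Red-channel autofluorescence of compounds in culture medium (DMEM, 10% FBS), no cells, measured at 540/590 nm. Rose Bengal sodium is the reference fluorophore for equivalence.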

Assay [5] in a line: qHTS assay to test for compound auto fluorescence at 590 nm (red) in HepG2 cell free culture (AID 720684). In a few lines: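 Plate contents were MEM with 10% FBS plus test compound or DMSO, no cells. Fluorescence was recorded with 540 nm excitation and 590 nm emission.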
A short description of assay [6]: qHTS assay to test for compound auto fluorescence at 460 nm (blue) in HepG2 cell free culture (AID 720685). In a few lines: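 Compound (23 nL) or DMSO pinned into cell-free MEM with 10% FBS; blue fluorescence read at 405/460 nm excitation/emission, expressed as auto-fluorescence equivalency to triamterene.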
Assay [7] can be described thus: qHTS assay to test for compound auto fluorescence at 535 nm (green) in HepG2 cell free culture (AID 720686).
The nature of assay [8]: qHTS assay to test for compound auto fluorescence at 460 nm (blue) in HepG2 cells (AID 720687). In a few lines:
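Blue-channel autofluorescence (Ex/Em 405/460 nm, triamterene-equivalent) was measured after 1 hr compound exposure at 37 C, 5% CO2. Cells were HepG2, plated overnight at 37 C in MEM plus 10% FBS.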

Assay [9] concerns the target Glucocorticoid receptor (Homo sapiens) (UniProt P04150). The assay can be described thus: qHTS assay to identify small molecule agonists of the glucocorticoid receptor (GR) signaling pathway (AID 720691; active = well fitted activation curve with a large enough effect in the signal ratio in the repeat runs, not every such curve was filed as active; the % refers to the signal ratio). In a few lines:
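GR-bla HeLa cells carrying a GRE-driven beta-lactamase reporter, exposed to compounds for 18 h at 37 C. Reporter activation read as fluorescence after 2 h with LiveBLAzer B/G FRET substrate at room temperature.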

Assay [10] shares this target. Put plainly: qHTS assay to identify small molecule antagonists of the glucocorticoid receptor (GR) signaling pathway (AID 720692; active = well fitted inhibition curve with a large enough effect in the signal ratio in the repeat runs, not every such curve was filed as active; the % refers to the signal ratio). In a few lines:
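GR-bla HeLa cells carrying a GRE-driven beta-lactamase reporter received compound after 4 h plating, then dexamethasone (5 nM final). After 18 h at 37C, the FRET substrate was loaded for 2 h at room temperature and fluorescence read.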

A short description of assay [11]: qHTS assay to identify small molecule antagonists of the glucocorticoid receptor (GR) signaling pathway - cell viability counter screen (AID 720693). Also: nearly all actives have a fitted effect of over 55% in size.
Assay [12] is described as follows: qHTS assay for identifying genotoxic compounds that show differential cytotoxicity against isogenic chicken DT40 cell lines with known DNA damage response pathways - wild type cell line (AID 743012). Also: nearly all actives have a fitted effect of over 60% in size. Also: potency is read from the fitted curve at half-maximal effect. Summed up: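 Wild-type DT40 cells (300/well) exposed to compounds for 40 hours at 37 C/5% CO2. Viability read by CellTiter-Glo luminescence after 30 min at room temperature.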

Assay [13] can be described thus: qHTS assay for identifying genotoxic compounds that show differential cytotoxicity against isogenic chicken DT40 cell lines with known DNA damage response pathways - Rev3 mutant cell line (AID 743014). Also: nearly all actives have a fitted effect of over 55% in size. Also: potency is read from the fitted curve at half-maximal effect.
Assay [14] is described as follows: qHTS assay for identifying genotoxic compounds that show differential cytotoxicity against isogenic chicken DT40 cell lines with known DNA damage response pathways - Rad54/Ku70 mutant cell line (AID 743015). Also: nearly all actives have a fitted effect of over 60% in size. Also: potency is read from the fitted curve at half-maximal effect.
A short description of assay [15]: qHTS assay to identify small molecule antagonists of the androgen receptor (AR) signaling pathway - cell viability counter screen (AID 743033; also: nearly all actives have a fitted effect of over 45% in size).
Assay [16] can be described thus: qHTS assay to identify small molecule antagonists of the androgen receptor (AR) signaling pathway using the MDA cell line - cell viability counter screen (AID 743041; also: nearly all actives have a fitted effect of over 45% in size). Summed up: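 R1881-driven MDA-kb2 AR-luc cells, 3,000/well, were dosed with library compounds for 16 h; cell health came from CellTiter-Fluor fluorescence in the reporter wells.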
Assay [17] has as its target Androgen receptor (Homo sapiens) (UniProt P10275). The assay can be described thus: qHTS assay to identify small molecule antagonists of the androgen receptor (AR) signaling pathway (AID 743035; active = well fitted inhibition curve with a large enough effect in the signal ratio in the repeat runs, not every such curve was filed as active; the % refers to the signal ratio). In a few lines: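 HEK293 cells stably carrying UAS-beta-lactamase reporter, 2,000/well, given compounds plus R1881 agonist and incubated 16 h at 37C. LiveBLAzer B/G FRET substrate then added for 2 h at room temperature before fluorescence reading.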

The target is the same in assay [18]. Put plainly: qHTS assay to identify small molecule agonists of the androgen receptor (AR) signaling pathway (AID 743036; active = well fitted activation curve with a large enough effect in the signal ratio in the repeat runs, with a control signal flat, not every such curve was filed as active; the % refers to the signal ratio). In a few lines:
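HEK293 cells stably carrying a UAS-driven beta-lactamase reporter (GeneBLAzer AR-UAS-bla-GripTite) were plated at 2,000 cells/well, rested 4 h at 37C, then exposed to compounds in DMSO for 16 h. LiveBLAzer B/G FRET substrate was added for 2 h at room temperature; fluorescence read.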

Assay [19] has the same target. The assay can be described thus: qHTS assay to identify small molecule agonists of the androgen receptor (AR) signaling pathway using the MDA cell line (AID 743040; also: nearly all actives have a fitted effect of over 20% in size). In a few lines:
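After a 5 h incubation at 37C and 0% CO2, MDA-kb2 reporter cells were dosed with compounds in DMSO and kept 16 h under the same conditions. Luciferase activity was then read as luminescence with ONE-Glo.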

For assay [20] the target is unchanged. The assay can be described thus: qHTS assay to identify small molecule antagonists of the androgen receptor (AR) signaling pathway using the MDA cell line (AID 743042; also: nearly all actives have a fitted effect of over 55% in size). Summed up: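 Antagonist mode: compounds plus R1881 agonist added to MDA-kb2 AR-luc cells, incubated 16 h at 37C. Luciferase reporter luminescence quantified, with multiplexed CellTiter-Fluor readout for cell viability.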

SMILES strings stand for the structures. Several values for one entry are separate records, joined by “and”; a condition that tells them apart may be missing. Identical values can stand only once. Inconclusive results are not listed. Activity calls are given as the source filed them. Unless noted, calls follow the shape of the dose curve; as a rule, active = well fitted curve in the direction sought with a large enough effect in the repeat runs; inconclusive = weak or mixed curves; inactive = no such curve, though single readings can be large; an effect the other way counts as inactive or inconclusive.

Androgen receptor (Homo sapiens), sequence (P10275 whole entry, looked up): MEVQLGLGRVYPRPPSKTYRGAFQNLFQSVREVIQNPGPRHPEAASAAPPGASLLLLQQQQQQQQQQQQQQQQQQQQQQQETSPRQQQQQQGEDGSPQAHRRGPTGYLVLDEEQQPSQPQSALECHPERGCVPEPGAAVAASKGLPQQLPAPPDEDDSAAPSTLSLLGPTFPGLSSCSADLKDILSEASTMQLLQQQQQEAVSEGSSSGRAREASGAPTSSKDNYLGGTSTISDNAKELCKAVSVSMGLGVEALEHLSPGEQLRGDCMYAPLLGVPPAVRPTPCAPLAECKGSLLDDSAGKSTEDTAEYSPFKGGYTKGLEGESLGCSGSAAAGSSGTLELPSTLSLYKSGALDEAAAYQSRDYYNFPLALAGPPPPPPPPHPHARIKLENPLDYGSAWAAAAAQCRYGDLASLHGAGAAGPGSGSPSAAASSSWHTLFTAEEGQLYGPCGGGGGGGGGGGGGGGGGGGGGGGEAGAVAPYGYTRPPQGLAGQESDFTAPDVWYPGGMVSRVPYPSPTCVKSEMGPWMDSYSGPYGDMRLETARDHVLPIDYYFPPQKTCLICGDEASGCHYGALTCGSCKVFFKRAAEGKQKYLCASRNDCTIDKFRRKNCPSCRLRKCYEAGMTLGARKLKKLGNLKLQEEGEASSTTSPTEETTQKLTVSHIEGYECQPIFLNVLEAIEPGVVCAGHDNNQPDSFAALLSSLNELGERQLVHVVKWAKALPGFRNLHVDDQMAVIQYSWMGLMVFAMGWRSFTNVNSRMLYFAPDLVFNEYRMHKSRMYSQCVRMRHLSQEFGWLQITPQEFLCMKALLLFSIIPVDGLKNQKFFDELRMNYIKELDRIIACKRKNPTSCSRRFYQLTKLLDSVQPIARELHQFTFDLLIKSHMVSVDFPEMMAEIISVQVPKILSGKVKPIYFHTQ
Glucocorticoid receptor (Homo sapiens), sequence (P04150 whole entry, looked up): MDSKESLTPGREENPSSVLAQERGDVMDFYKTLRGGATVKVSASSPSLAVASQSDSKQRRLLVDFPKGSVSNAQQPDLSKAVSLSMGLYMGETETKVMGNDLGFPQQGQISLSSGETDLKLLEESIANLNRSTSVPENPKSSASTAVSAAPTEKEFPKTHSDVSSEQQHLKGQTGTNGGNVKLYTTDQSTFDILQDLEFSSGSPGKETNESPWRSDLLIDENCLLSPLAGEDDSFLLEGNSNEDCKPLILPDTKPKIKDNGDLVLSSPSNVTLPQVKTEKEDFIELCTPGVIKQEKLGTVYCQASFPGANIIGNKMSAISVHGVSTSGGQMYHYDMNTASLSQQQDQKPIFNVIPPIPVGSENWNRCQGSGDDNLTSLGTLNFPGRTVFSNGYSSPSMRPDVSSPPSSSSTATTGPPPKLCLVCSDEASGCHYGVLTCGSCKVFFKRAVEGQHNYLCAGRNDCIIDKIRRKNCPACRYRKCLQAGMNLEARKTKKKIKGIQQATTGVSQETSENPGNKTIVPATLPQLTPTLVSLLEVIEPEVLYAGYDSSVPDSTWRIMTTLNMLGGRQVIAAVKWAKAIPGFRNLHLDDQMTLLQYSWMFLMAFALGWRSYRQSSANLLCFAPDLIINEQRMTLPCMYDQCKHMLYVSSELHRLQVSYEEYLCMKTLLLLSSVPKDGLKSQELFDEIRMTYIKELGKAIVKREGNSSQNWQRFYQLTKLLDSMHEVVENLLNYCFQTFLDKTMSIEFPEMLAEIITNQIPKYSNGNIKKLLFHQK

With `CC(C)NCC(O)c1ccc(NS(C)(=O)=O)cc1` (stereo not given), the call in assay [1], in [2], in assay [3], in [4], in assay [5] and in assay [6] was inactive. For the same compound, the result in assay [7], in assay [8] and in [11] was inactive. The Potency result in assay [9], in assay [10], in assay [12], in [13], in assay [14] and in [15] was “inactive” in each case. Moreover, the Potency entry in assay [16] was “inactive”.

Consider `CCN(CC)CCNC(=O)c1cc(S(C)(=O)=O)ccc1OC`, for which the call in assay [1], in assay [2], in assay [3], in assay [4], in assay [5] and in assay [6] was inactive. In addition, the outcome in [7], in assay [8] and in assay [11] was inactive. The Potency result in assay [9], in assay [10], in assay [12], in [13], in assay [14] and in assay [16] was “inactive” throughout.

In the case of `OC(CCN1CCCCC1)(c1ccccc1)C1CC2C=CC1C2` (stereo not given), the outcome in assay [1], in [2], in assay [3], in assay [4], in [5] and in assay [6] was inactive. For the same compound, the compound was classed as inactive in assay [7], in assay [8] and in assay [11]. Further, the Potency entry in [9], in assay [10] and in assay [15] was “inactive” throughout. In addition, the Potency was 7.5 µM (active) and 9.44 µM (active) in [12]; 15 µM (active) and 13.3 µM (active) in assay [13]; 23.7 µM (active) and 21.1 µM (active) in assay [14].

As to `O=C1CCCCCCCCCCCN1`, the outcome in assay [1], in assay [2], in assay [3], in [4], in [5] and in assay [6] was inactive. For the same compound, the result in assay [7], in assay [8] and in assay [11] was inactive. The Potency result in assay [9], in assay [10], in [12], in assay [13], in assay [14] and in [15] was “inactive” each time. Further, the Potency entry in assay [16] was “inactive”.

For the compound `CO[C@]12C[C@@H](COC(=O)c3cncc(Br)c3)CN(C)[C@@H]1Cc1cn(C)c3cccc2c13`, the result in [1], in [2], in [3], in assay [4], in assay [5] and in [6] was inactive. Besides, the call in assay [7], in assay [8], in assay [11], in [17] and in assay [18] was inactive. For the same compound, the Potency entry in assay [9], in [10], in assay [19], in assay [16] and in assay [20] was “inactive” in each case. Besides, the Potency was 5.96 µM (active) in [12], 10.6 µM (active) in [13] and 11.9 µM (active) in assay [14].

With `O=C[C@H](O)[C@@H](O)[C@H](O)[C@H](O)CO`, the compound was called inactive in [1], in assay [2], in assay [3], in assay [4], in [5] and in [6]. Besides, the outcome in [7], in assay [8] and in assay [11] was inactive. In addition, the Potency entry in assay [9], in [10], in [12], in [13], in [14] and in [15] was “inactive” throughout. Further, the Potency result in [16] was “inactive”.

Take `C1OCOCO1`: the call in assay [1], in [2], in assay [3], in assay [4], in [5] and in assay [6] was inactive. Further, the result in assay [7], in [8] and in [11] was inactive. Further, the Potency entry in assay [9], in assay [10], in assay [12], in assay [13], in assay [14] and in assay [15] was “inactive” in each case. For the same compound, the Potency entry in [16] was “inactive”.

On to `Nc1c[n+](N2CCOCC2)no1`, for which the outcome in assay [1], in [2], in assay [3], in [4], in assay [5] and in assay [6] was inactive. The compound was called inactive in [7], in [8] and in assay [11]. In addition, the Potency entry in assay [9], in assay [10], in assay [12], in assay [13], in assay [14] and in [15] was “inactive” in each case. In addition, the Potency entry in [16] is “inactive”.

Turning to `CCCCOCCOCCOCCCC`, the compound was classed as inactive in assay [1], in [2], in assay [3], in assay [4], in assay [5] and in assay [6]. Moreover, the compound was classed as inactive in [7], in [8] and in assay [11]. In addition, the Potency result in assay [9], in [10], in assay [12], in assay [13], in [14] and in assay [15] was “inactive” in each case. Besides, in assay [16], the Potency entry is “inactive”.

The values are drawn from PubChem BioAssay (Tox21).
